The values below come from PubChem BioAssay.

Active and inactive are the calls of the source.

Test [1] can be described thus: binders of probe aFSTL3 on microarray, primary screen, stem cell growth factor project, biochemical, small-molecule microarray, fluorescence 635/667 (AID 1064).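 Note: measures binding of the biotinylated anti-FSTL3 antibody to printed compounds.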 The settings on record: higher = more signal.
A short description of test [2]: binders from COS7 lysate, DM2A8 probe, primary screen, torsin A project, cell lysate, small-molecule microarray, fluorescence 635/667 (AID 1065). The settings on record: higher = more signal, COS7 lysate expressing mutant human TOR1A.
A short description of test [3]: binders of probe aFGF2 on microarray, primary screen, stem cell growth factor project, biochemical, small-molecule microarray, fluorescence 635/667 (AID 1067).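 Note: measures binding of biotinylated aFGF2 protein to printed compounds on slides; z-score merges feature fluorescence and signal-to-noise across triplicate slides.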 The settings on record: higher = more signal.
A short description of test [4]: binders of probe aFGF10 on microarray, primary screen, stem cell growth factor project, biochemical, small-molecule microarray, fluorescence 635/667 (AID 1071).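 Note: score merges 667 nm spot intensity and signal to noise from triplicate slides.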 Conditions: higher = more signal.
The target of test [5] is Neurogenic locus notch homolog protein 2 (Homo sapiens) (UniProt Q04721). Nature of the test: Notch2 binders on small-molecule microarrays, primary screen, biochemical, small-molecule microarray, 635 nm fluorescence, stem cell growth factors (AID 1073). Conditions: Notch2 binding, higher = more signal.
Chain of Neurogenic locus notch homolog protein 2 (Homo sapiens) (Q04721 whole entry, looked up, canonical isoform): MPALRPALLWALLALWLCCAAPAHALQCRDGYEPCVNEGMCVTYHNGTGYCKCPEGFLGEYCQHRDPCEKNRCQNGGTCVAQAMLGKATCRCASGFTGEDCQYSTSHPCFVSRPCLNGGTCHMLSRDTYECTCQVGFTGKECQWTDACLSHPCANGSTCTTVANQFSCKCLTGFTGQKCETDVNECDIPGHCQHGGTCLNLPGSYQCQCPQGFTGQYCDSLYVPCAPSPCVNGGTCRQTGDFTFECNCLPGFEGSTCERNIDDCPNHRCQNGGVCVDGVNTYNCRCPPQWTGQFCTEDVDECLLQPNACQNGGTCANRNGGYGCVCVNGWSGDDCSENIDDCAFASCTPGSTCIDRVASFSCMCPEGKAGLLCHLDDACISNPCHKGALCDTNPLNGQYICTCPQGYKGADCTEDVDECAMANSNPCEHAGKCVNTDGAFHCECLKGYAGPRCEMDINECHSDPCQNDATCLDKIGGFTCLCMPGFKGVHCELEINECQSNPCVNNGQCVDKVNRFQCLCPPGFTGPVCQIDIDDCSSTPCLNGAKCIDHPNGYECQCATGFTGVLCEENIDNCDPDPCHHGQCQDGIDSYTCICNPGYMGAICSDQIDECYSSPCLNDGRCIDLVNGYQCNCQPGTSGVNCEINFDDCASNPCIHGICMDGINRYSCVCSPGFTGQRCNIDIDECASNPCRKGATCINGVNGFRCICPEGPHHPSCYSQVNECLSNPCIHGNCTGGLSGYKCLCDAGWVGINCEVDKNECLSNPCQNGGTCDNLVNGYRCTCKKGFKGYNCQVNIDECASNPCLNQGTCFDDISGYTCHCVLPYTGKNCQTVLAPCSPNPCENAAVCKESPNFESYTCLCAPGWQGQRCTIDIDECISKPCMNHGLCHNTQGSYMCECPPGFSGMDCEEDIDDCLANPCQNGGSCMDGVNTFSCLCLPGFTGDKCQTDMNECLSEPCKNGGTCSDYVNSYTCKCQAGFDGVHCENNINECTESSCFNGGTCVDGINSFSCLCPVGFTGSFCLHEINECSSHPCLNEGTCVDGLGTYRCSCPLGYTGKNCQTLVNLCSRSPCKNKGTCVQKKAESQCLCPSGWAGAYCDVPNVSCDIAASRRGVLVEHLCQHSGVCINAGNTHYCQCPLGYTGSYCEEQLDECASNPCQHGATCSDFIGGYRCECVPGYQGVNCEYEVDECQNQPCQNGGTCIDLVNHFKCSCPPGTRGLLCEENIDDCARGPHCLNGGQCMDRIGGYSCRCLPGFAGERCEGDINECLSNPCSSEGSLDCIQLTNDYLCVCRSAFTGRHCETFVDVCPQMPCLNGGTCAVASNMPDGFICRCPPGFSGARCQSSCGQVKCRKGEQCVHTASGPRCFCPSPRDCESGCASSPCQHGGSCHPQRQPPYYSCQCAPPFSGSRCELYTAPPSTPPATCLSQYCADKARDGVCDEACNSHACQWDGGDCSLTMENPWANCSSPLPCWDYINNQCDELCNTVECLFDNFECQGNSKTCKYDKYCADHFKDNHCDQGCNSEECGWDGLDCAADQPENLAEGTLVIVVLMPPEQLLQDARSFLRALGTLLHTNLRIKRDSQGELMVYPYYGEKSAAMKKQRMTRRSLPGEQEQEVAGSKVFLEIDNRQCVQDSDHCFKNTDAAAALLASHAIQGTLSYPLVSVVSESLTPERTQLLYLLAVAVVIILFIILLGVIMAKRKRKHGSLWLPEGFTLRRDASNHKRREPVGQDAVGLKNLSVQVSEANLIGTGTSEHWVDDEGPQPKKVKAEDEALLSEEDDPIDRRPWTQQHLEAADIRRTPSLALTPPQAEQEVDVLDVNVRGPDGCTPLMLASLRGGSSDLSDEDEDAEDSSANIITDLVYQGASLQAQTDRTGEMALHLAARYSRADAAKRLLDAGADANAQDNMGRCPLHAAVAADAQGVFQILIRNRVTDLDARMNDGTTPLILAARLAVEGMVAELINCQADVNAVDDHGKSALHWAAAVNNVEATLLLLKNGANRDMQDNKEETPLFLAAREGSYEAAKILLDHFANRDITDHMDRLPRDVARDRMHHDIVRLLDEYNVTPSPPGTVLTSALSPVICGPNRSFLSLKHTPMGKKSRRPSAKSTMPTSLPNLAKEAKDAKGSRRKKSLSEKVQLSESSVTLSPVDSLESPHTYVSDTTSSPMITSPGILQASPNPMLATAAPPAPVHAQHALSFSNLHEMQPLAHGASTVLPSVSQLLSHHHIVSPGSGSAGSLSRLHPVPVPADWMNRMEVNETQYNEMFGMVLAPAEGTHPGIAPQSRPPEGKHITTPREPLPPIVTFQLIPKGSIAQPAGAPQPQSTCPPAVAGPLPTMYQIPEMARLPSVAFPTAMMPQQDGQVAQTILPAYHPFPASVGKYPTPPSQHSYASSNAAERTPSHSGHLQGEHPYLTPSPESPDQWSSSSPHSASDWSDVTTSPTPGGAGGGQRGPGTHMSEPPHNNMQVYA
Test [6] concerns the target Pro-neuregulin-1, membrane-bound isoform (Homo sapiens) (UniProt Q02297). Nature of the test: NRG1 binders on small-molecule microarrays, primary screen, psychiatric disease protein project, biochemical, small-molecule microarray, fluorescence 635/667 (AID 1075).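 Note: score combines 667 nm spot fluorescence with signal to noise.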 Conditions: NRG1 binding, 635 nm fluorescence, higher = more signal.
In test [7] the test system is Neuregulin-1 EGF-like domain. Nature of the test: binders of neuregulin-1 EGF-like domain, primary screen, biochemical, small-molecule microarray, 635 nm fluorescence (AID 1081).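 Note: binding of the protein to compounds printed on small-molecule microarray slides.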 The settings on record: small-molecule microarray binding, higher = more signal.
Test [8] is described as follows: FRG1 promoter luciferase signal modulators, primary screen, FRG1 inhibition for FSHD, cell-based, C2C12 myotubes, firefly/Renilla luciferase, luminescence (AID 1084). The settings on record: higher = more signal, called active from +8 up or from −8 down.
Test [9] is described as follows: binders of probe aFST on microarray, primary screen, stem cell growth factor project, biochemical, small-molecule microarray, fluorescence 635/667 (AID 1086).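 Note: score merges 667 nm fluorescence with signal-to-noise of each printed compound spot.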 The settings on record: higher = more signal.
The nature of test [10]: binders of probe aHhip on microarray, primary screen, stem cell growth factor project, biochemical, small-molecule microarray, fluorescence 635/667 (AID 1087).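 Note: score merges spot fluorescence at 667nm with spot signal to noise ratio.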 Conditions: higher = more signal.
For test [11], the system named is PRMT1 (protein arginine N-methyltransferase 1). Description: PRMT1 binders on small-molecule microarrays, primary screen, biochemical, small-molecule microarray, 635 nm fluorescence (AID 1088).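 Note: binding of Prmt1 protein to compounds spotted on small-molecule microarray slides.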 Conditions: small-molecule microarray binding, higher = more signal.
The nature of test [12]: yeast growth modulation, basal conditions, primary screen, YJM789 clinical isolate, OD600, 24 h (AID 1089).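 Note: growth of clinical yeast isolate S. cerevisiae YJM 789 seeded 1000 cells per well; test concentration not given here.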 Conditions: S. cerevisiae YJM789 growth, higher = more signal, called active from +8 up or from −8 down.
Test [13] in a line: fission yeast growth modulation, primary screen, strain 972, OD600, 24 h, no modulator (AID 1090).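 Note: basal condition with compound alone and no growth modifier present; test concentration not given here.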 The settings on record: S. pombe 972 growth, higher = more signal, called active from +8 up or from −8 down.
Test [14] in a line: S. cerevisiae growth modulation with rapamycin, primary screen, strain BY4716, OD600, 96 h (AID 1091). Note: test concentration not given here. The settings on record: higher = more signal, called active from +8 up or from −8 down.
Test [15] has as its target Torsin-1A-interacting protein 2 (Homo sapiens) (UniProt Q8NFQ8). Description: LULL1 binders on small-molecule microarray, primary screen, cell lysate, human LULL1 lysate, 635/667 nm fluorescence (AID 1092).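 Note: probe is lysate of COS7 cells overexpressing human LULL1; score merges per-feature 667 nm fluorescence with signal-to-noise.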 The settings on record: hLULL1 lysate binding, 635 nm fluorescence, higher = more signal.
Test [16] can be described thus: E. coli growth modulation, two-sided OD650, primary screen, E. coli filamentation project, strain DRC41, 24 h (AID 1093).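 Note: MC1000 strain lacking acrAB efflux and sulA so SOS filamentation is blocked; test concentration not given here.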 Conditions: OD650, 24 h, higher = more signal, called active from +8 up or from −8 down.
A short description of test [17]: small-molecule microarray binders of probe aLefty2, primary screen, biochemical, biotinylated probe, 635/667 nm fluorescence (AID 1094).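 Note: score merges spot fluorescence near 667 nm with spot signal-to-noise ratio.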 Conditions: higher = more signal.
Test [18] concerns Noggin (protein binding on small-molecule microarray). Description: Noggin binders on small-molecule microarray, primary screen, biochemical, 635/667 nm fluorescence (AID 1095).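 Note: score merges 667 nm feature fluorescence with signal to noise over triplicate slides.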 Conditions: 635 nm fluorescence, higher = more signal.
In test [19] the target is Neurogenic locus notch homolog protein 3 (Homo sapiens) (UniProt Q9UM47). Nature of the test: NOTCH3 binders on small-molecule microarray, primary screen, biochemical, 635/667 nm fluorescence (AID 1096). Conditions: NOTCH3 binding, 635 nm fluorescence, higher = more signal.
Test [20] can be described thus: small-molecule microarray binders of probe aEGFR, primary screen, biochemical, biotinylated probe, 635/667 nm fluorescence (AID 1097).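 Note: probe is a biotinylated anti-EGFR antibody binding compounds printed on slides; score combines fluorescence near 667 nm and signal to noise of each spot.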 The settings on record: higher = more signal.

Chain of Pro-neuregulin-1, membrane-bound isoform (Homo sapiens) (Q02297 whole entry, looked up, the tested form may be a part, canonical isoform): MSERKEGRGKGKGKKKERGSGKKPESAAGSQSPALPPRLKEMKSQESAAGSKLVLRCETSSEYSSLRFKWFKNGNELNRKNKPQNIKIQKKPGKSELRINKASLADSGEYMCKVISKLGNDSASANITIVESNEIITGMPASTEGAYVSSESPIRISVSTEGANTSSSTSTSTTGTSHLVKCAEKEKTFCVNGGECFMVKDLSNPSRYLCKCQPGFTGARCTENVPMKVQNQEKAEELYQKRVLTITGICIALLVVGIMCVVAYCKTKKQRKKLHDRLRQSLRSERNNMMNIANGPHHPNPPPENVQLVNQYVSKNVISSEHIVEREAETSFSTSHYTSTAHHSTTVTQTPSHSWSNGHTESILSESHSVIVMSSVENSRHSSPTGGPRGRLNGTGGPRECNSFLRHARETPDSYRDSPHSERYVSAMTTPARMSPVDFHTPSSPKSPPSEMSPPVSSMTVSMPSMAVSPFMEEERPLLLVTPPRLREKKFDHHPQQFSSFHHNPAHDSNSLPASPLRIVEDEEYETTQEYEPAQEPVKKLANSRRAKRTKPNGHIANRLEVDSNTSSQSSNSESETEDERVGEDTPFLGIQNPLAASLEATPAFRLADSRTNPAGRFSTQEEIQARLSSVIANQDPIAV
Chain of Torsin-1A-interacting protein 2 (Homo sapiens) (Q8NFQ8 whole entry, looked up): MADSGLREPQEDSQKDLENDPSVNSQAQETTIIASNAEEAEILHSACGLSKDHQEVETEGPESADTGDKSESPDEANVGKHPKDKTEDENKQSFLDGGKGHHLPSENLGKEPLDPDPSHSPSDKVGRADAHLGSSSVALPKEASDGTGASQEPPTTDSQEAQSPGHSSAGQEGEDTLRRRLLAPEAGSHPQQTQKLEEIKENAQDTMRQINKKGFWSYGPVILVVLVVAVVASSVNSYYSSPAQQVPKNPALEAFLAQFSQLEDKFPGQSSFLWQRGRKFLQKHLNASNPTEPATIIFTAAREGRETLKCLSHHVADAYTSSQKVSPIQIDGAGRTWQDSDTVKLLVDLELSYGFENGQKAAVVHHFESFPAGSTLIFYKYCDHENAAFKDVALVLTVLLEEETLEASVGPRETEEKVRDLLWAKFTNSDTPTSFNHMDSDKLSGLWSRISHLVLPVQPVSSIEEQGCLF

With `CC[C@@H]1C=C(C(=O)O)[C@H](c2ccc(C(C)C)cc2)N1S(=O)(=O)c1ccc(C)cc1`, the composite z-score in test [1] was 0.341; in [2], 1.41; in test [3] it was 0.412; in [4], 1.12; in [5] it was 1.75; in [6], 1.91. The composite z-score in test [7] was 0.908; in test [9] it was 1.64; in test [10], 0.0401; in test [11] it was 1.53; in test [15], 3.03; in test [17], 0.678. Further, the composite z-score in test [18] is -0.0177; in [19], 1.03; in [20], 0.516. Moreover, the z-score in test [8] was -2.32 (inactive); in test [12], -0.921 (inactive); in [13], 0.242 (inactive); in test [14] it was -1.07 (inactive); in [16] it was -0.29 (inactive).

As for `C=CCNC(=O)[C@H]1[C@@H]2C(=O)O[C@@H](c3ccccc3)[C@@H](c3ccccc3)N2[C@@H](c2ccc(OCCO)cc2)[C@]12C(=O)N(C(=O)OCCOC)c1ccc(C#CC3(O)CCCCCC3)cc12`, the composite z-score in test [1] is -0.0322; in test [2], 1.14; in test [3] it was -0.0627; in test [4], 0.527; in test [5], 1.03; in test [6], 0.764. The composite z-score in test [7] was 1.31; in [9] it was 0.422; in test [10] it was 0.113; in test [11] it was 1.54; in [15], 2.42; in test [17], -0.0319. Also, the composite z-score in test [18] was determined as 1.6; in test [19], 1.04; in test [20], 0.122. Moreover, the z-score was -0.313 (inactive) in [8]; 1.95 (inactive) in [12]; 0.97 (inactive) in [13]; 6.64 (inactive) in test [14]; 1.08 (inactive) in [16].

As for `COc1ccc([Si](C)(C)[C@H]2[C@H](CC(=O)N3Cc4ccccc4C[C@H]3CO)O[C@@]3(C(=O)N(Cc4cccc(I)c4)c4ccccc43)[C@@H]2C)cc1`, the composite z-score in test [1] was -0.0638; in [2], 2.29; in test [3] it was -0.0158; in test [4], 0.142; in test [5], 0.379; in [6], 0.438. The composite z-score in test [7] was 0.853; in test [9], -0.186; in [10], 0.289; in [11], 1.55; in test [15] it was -0.48; in test [17], -0.119. For the same compound, the results for the composite z-score in test [18], in test [19] and in test [20] were 2.05, 0.863 and -0.0758, respectively. Further, the z-score was -2.84 (inactive) in [8]; -0.413 (inactive) in [12]; 0.603 (inactive) in test [13]; 2.75 (inactive) in test [14]; 1.2 (inactive) in [16].

With `CN1C(=O)C2C=CC(C(O)C=Cc3ccc([N+](=O)[O-])cc3)N(N3CCCCC3)C2C1=O` (stereo not given), the composite z-score in test [1] was 1.79; in test [2], 1.62; in test [3], 0.556; in test [4], 1.11; in test [5] it was 1.69; in test [6], 1.69. In addition, the composite z-score came out at 0.932 in [7]; 2.23 in test [9]; 0.217 in test [10]; 1.09 in [11]; 2.79 in test [15]; 0.859 in test [17]. For the same compound, the composite z-score in test [18] came to 0.38; in test [19] it was 1.06; in [20], 0.789. Besides, the z-score was 4.21 (inactive) in test [8]; -0.704 (inactive) in test [12]; -7.07 (inactive) in test [13]; -0.476 (inactive) in [14]; -1.33 (inactive) in test [16].

Regarding `CC1(C)C(=O)C(c2ccccc2)=C2CN3C(=O)N(CCc4ccccc4)C(=O)C3(Cc3ccccc3)C=C21` (stereo not given), the composite z-score in test [1] was 0.0442; in [2], -0.219; in test [3], -0.0465; in test [4], 0.235; in test [5], 1.63; in test [6], 0.328. Further, the composite z-score in [7] is 0.949; in test [9] it was 1.15; in test [10], -0.11; in test [11], -0.377; in test [15], 2.83; in test [17] it was 0.336. Besides, the composite z-score in [18] is -0.264; in test [19] it was 1.12; in test [20], 0.164. Besides, the z-score in [8] is 0.586 (inactive); in [12], 0.672 (inactive); in [13] it was 2.28 (inactive); in test [14] it was 5.82 (inactive); in test [16], -0.723 (inactive).
